Shown are actives, neighbours in structure and some others; about 8.2% of the full set was active somewhere.
KB-V1 cytotox: KB-V1 MDR subline cytotoxicity. KB-V1 MDR cells viability, CellTiter-Glo, 72 h. Potency, µM (highest dose often 46.1 µM), usual class: cytotoxic. hit rate 3.4% among 400,000. AID 1347076; further: nearly all actives have a fitted effect of over 60% in size
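Potencies derive from concentration-effect curves fitted to normalized luminescence (CellTiter-Glo) of KB-V1 cells treated for 72 h at 37 degrees C in phenol-red-free DMEM containing 10% FBS.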
SW480 rereplic: induces DNA re-replication in SW480 colon adenocarcinoma cells. Potency, µM (series often up to 46.1 µM), hits mostly activators. AID 624297. hit rate 1.8% among 340,000. SW480 DNA re-replication, Hoechst DNA content imaging, 48 h; further: nearly all actives have a fitted effect of over 55% in size
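Cells (250 per well) received 23 nL compound or DMSO by pin tool and were kept 48 hr at 37 C, 5% CO2. Nuclei were then stained with Hoechst for 40 min and scanned for DNA content.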
KB-3-1 tox: KB-3-1 parental cell cytotoxicity; KB-3-1 viability, CellTiter-Glo ATP luminescence, 72 h; Potency, µM (top dose mostly 46.1 µM), most hits filed as cytotoxic; hit rate 1.4% among 400,000; AID 1347075; further: nearly all actives have a fitted effect of over 60% in size
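KB-3-1 cells, DMEM (no phenol red) + 10% FBS; compound by pin transfer, 72 h, 37 °C. Readout: CellTiter-Glo luminescence after 10 min. Data normalized, curve-fitted.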
MCF10A rerep: DNA re-replication induction in MCF 10a cells | hit rate 2.9% among 350,000 | MCF 10A DNA re-replication, Hoechst nuclear intensity, 48 h | AID 624296 | Potency, µM (highest dose often 46.1 µM), hits mostly activators; further: nearly all actives have a fitted effect of over 50% in size
ELG1 DNA repair: inhibitors of ELG1-dependent DNA repair in HEK293T cells; HEK293T ELG1-luciferase reporter, luminescence, 16 h; DNA damage induced by 5-fluorouridine; Potency, µM (doses to about 46.1 µM), actives largely listed as inhibitors; hit rate 2.3% among 330,000; AID 504467; further: nearly all actives have a fitted effect of over 55% in size
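Reporter activity after DNA damage by 5-fluorouridine is monitored. Compound-treated cells incubate 16 hr at 37 °C, then ONE-Glo is added for 30 min before luminescence reading.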
Large screens that a line does not name were inactive. The call rests on the fitted dose curve; in most records, active means well fitted curve in the direction sought with a large enough effect; inconclusive means small, poorly fitted or top-dose-only effect, or another doubt; inactive means no such curve, though single readings can be large; an effect the other way counts as inactive or inconclusive.

Clc1ccc(CNc2nc(CN3CCOCC3)nc3scc(-c4ccccc4)c23)cc1	KB-V1 cytotox 21µM, KB-3-1 tox inconclusive, MCF10A rerep 13µM, ELG1 DNA repair inconclusive
COc1cn(-c2ccccc2)nc1C(=O)Nc1ccc(C)cc1	SW480 rereplic inconclusive, ELG1 DNA repair inconclusive
COc1ccccc1CNC(=O)COC(=O)Cn1cnc2ccccc21	SW480 rereplic inconclusive, MCF10A rerep 0.82µM
O=C1CCn2nc(-c3ccc(Cl)cc3)cc2N1	KB-V1 cytotox inconclusive, KB-3-1 tox 1.84µM, ELG1 DNA repair inconclusive
O=C(Nc1sc2c(c1C(=O)NCc1ccco1)CCCC2)c1ccc2c(c1)OCO2	KB-V1 cytotox 15µM, MCF10A rerep inconclusive, ELG1 DNA repair inconclusive
O=S(=O)(NCCc1nnc2ccc(SCc3ccccc3Cl)nn12)c1ccccc1	KB-3-1 tox inconclusive (no result: SW480 rereplic, MCF10A rerep, ELG1 DNA repair)
COc1ccc(-c2cn3nc(N4CCC(C(=O)Nc5cccc(OC)c5)CC4)sc3n2)cc1	none (no result: SW480 rereplic, MCF10A rerep, ELG1 DNA repair)
O=C(CCNC(=O)c1ccc(Br)cc1)NC1CCCCCC1	KB-V1 cytotox 16µM
CCc1ccc(NC(=O)CSc2nc3ncc(Br)cc3[nH]2)cc1	MCF10A rerep 11.6µM
Cc1ccc(N2C(=O)C3C(C2=O)C(C(=O)c2ccc(Cl)cc2)N2CCCC32)cc1 (centres undefined)	KB-V1 cytotox inconclusive, ELG1 DNA repair inconclusive
CN1CCc2c(sc(NC(=O)c3ccc([N+](=O)[O-])o3)c2C(N)=O)C1	KB-V1 cytotox inconclusive, SW480 rereplic 1.5µM, KB-3-1 tox inconclusive, MCF10A rerep inconclusive, ELG1 DNA repair inconclusive
CCOc1ccc(C(=O)Nc2c(C(=O)Nc3ccccc3OC)oc3ccccc23)cc1OCC	none (no result: SW480 rereplic, MCF10A rerep, ELG1 DNA repair)
COC(=O)[C@@H](NC(=O)O[C@@H]1C(=O)c2cc(Br)ccc2O[C@H]1c1cccc(OC)c1)C(C)C	MCF10A rerep inconclusive (no result: KB-V1 cytotox, KB-3-1 tox)
O=C(NCc1cccnc1)c1ccc(-c2ccc(Cl)cc2)o1	none
CCN1CCN(C(=O)c2cc(COc3ccc4ncccc4c3)on2)CC1	KB-V1 cytotox 16µM, ELG1 DNA repair inconclusive
Cc1ccc(OCC(=O)N/N=C\c2c(C)n(C)c3ccccc23)c([N+](=O)[O-])c1	KB-V1 cytotox inconclusive, SW480 rereplic 15µM, KB-3-1 tox inconclusive, MCF10A rerep inconclusive, ELG1 DNA repair inconclusive
O=NN(CCCl)C(=O)NC1CCCCC1	none (no result: KB-V1 cytotox, KB-3-1 tox, ELG1 DNA repair)
O=C1c2cccc3c([N+](=O)[O-])ccc(c23)C(=O)N1c1ccccn1	KB-V1 cytotox inconclusive, SW480 rereplic 12µM, MCF10A rerep 4.1µM, ELG1 DNA repair inconclusive
CCCCNC(=O)CSc1nc2cc(OC)c(OC)cc2c(=O)n1Cc1ccc(OC)cc1	KB-V1 cytotox 2.06µM
Cc1cccc2cc(CN(CCN(C)C)C(=S)Nc3ccccc3)c(=O)[nH]c12	KB-V1 cytotox 23µM, SW480 rereplic inconclusive
CCOC(=O)c1sc2ccccc2c1OC(=O)c1ccccc1OC	SW480 rereplic 0.58µM, MCF10A rerep inconclusive, ELG1 DNA repair inconclusive
Cc1ccc(CN(Cc2ccco2)C(=O)c2cccc(C)c2)cc1	none (no result: SW480 rereplic, MCF10A rerep, ELG1 DNA repair)
CNc1nc(NCc2ccco2)c2ccccc2n1	KB-3-1 tox inconclusive (no result: SW480 rereplic, MCF10A rerep, ELG1 DNA repair)
CC(=O)N1c2ccc(S(=O)(=O)N(C)CC(=O)NC3CCCCC3C)cc2CC1C (centres undefined)	KB-3-1 tox inconclusive
OC(CSc1ccccc1)CN1CCN(c2ccccc2)CC1 (centres undefined)	none (no result: ELG1 DNA repair)
O=C1NCC(O)=C1C=NC12CC3CC(CC(C3)C1)C2	SW480 rereplic inconclusive, MCF10A rerep 14.6µM, ELG1 DNA repair inconclusive
Cc1noc(C)c1C(=O)N1CCN(c2ccc(OCc3ccccc3)cc2)CC1	KB-V1 cytotox 15µM, KB-3-1 tox inconclusive, MCF10A rerep inconclusive
Cc1c(C(=O)O)cccc1-c1ccc(/C=N/Nc2ccc(Br)cc2)o1	KB-3-1 tox inconclusive, MCF10A rerep 18µM, ELG1 DNA repair inconclusive
CCN(CC)S(=O)(=O)c1ccc(NC(=O)c2ccc(CN3CCOCC3)cc2)cc1	KB-V1 cytotox inconclusive, KB-3-1 tox 3.3µM, ELG1 DNA repair inconclusive

High-throughput results (PubChem BioAssay)
